Bioassay records: PubChem, National Center for Advancing Translational Sciences (NCATS)
VACV mCherry inh: vaccinia inhibition (mCherry reporter); Potency, µM (titrated, usually from 36.5 µM), usual class: inhibitors; 0.63% of 310,000 active; Vaccinia virus mCherry reporter infection, fluorescence; calls by dose curve; tested in A549 cells; further: nearly all actives have a fitted effect of over 35% in size
MARV entry inh: inhibitors of Marburg virus binding or cell entry; Marburg virus pseudotyped entry inhibition, cell reporter; Potency, µM (titrated, usually from 37.8 µM), most hits filed as inhibitors; AID 540276; 1.8% of 300,000 active; calls by dose curve; tested in HEK293 cells
CHX counter: affects cycloheximide protein synthesis inhibition readout, counter-screen; max response, %; cell reporter, cycloheximide protein synthesis inhibition counterscreen; AID 2314; 12% of 300,000 active; in the data active means max response mostly above about 13%, no sharp cut-off; inactive means mostly below about 14%; further: read at 38.3 µM for the half of the compounds with a filed dose
Lassa entry inh: inhibitors of Lassa virus binding or cell entry. Lassa virus pseudotype entry inhibition, cell reporter. Potency, µM (doses to about 37.9 µM), most hits filed as inhibitors. 1.2% of 300,000 active; calls by dose curve; tested in HEK293 cells; further: nearly all actives have a fitted effect of over 50% in size
Vaccinia Venus: inhibitors of vaccinia virus (Venus reporter). 0.46% of 330,000 active. AID 720580. Potency, µM (titrated, usually from 36.5 µM), usual class: inhibitors. Vaccinia virus Venus reporter expression, fluorescence; calls by dose curve; tested in A549 cells; further: nearly all actives have a fitted effect of over 30% in size
Shiga toxin inh: blocks Shiga toxin action in Vero cells; 9.2% of 290,000 active; Vero cells, Shiga toxin protein synthesis inhibition reporter; inhibition, % at 38.7 µM; in the data active means inhibition mostly above about 28%, no sharp cut-off; inactive means mostly below about 43%
Each line names hits and unclear results; the compound was inactive in the other large screens; ! = not confirmed by another sample. The sample as a whole holds a higher share of hits than the screen did.

O=C(Cc1cccs1)NCc1ccccc1Br	CHX counter 36.5, Shiga toxin inh 62.8 (no result: VACV mCherry inh, MARV entry inh, Lassa entry inh, Vaccinia Venus)
Brc1ccc(-c2cn3ccccc3n2)s1	MARV entry inh inconclusive, CHX counter 32, Lassa entry inh inconclusive, Shiga toxin inh 70
COc1ccc(Cl)cc1NC(=O)CCN1C(=O)c2ccccc2Sc2ncccc21	none (no result: MARV entry inh, CHX counter, Shiga toxin inh)
COCCNC(=O)c1ccc2c3n(nc2c1)-c1ccc(Cl)cc1CO3	CHX counter 7.5, Shiga toxin inh 44 (no result: MARV entry inh, Lassa entry inh)
CCCCNS(=O)(=O)c1cc(-c2nn(C)c(=O)c3ccccc23)ccc1C	MARV entry inh inconclusive, Lassa entry inh inconclusive
Cc1ccc(C(=O)c2oc3ccccc3c2N)cc1	MARV entry inh inconclusive, CHX counter 20, Shiga toxin inh 74
Nc1cccc(-c2cnc3ccccc3n2)c1	CHX counter 64, Shiga toxin inh 63 (no result: VACV mCherry inh, MARV entry inh, Lassa entry inh, Vaccinia Venus)
COc1ccc(C(=O)C(C)OC(=O)c2cccc(S(=O)(=O)Nc3cc(Cl)c(OC)cc3OC)c2)cc1 (centres undefined)	MARV entry inh 7.08µM, Lassa entry inh inconclusive
Nc1[nH]nc2ncc3cc4ccccc4nc3c12	none
OC1CCC(NC(=S)Nc2ccc(SC(F)F)cc2)CC1 (centres undefined)	MARV entry inh inconclusive, CHX counter 36, Shiga toxin inh 75
NC1=NC(=Nc2ccc(Br)cc2)c2ccccc21	VACV mCherry inh inconclusive, MARV entry inh 7.1µM, CHX counter 26, Lassa entry inh inconclusive, Vaccinia Venus inconclusive, Shiga toxin inh 62
O=C(c1ccc2c(c1)N(Cc1ccc(F)cc1)C(=O)c1ccccc1S2=O)N1CCC(Cc2ccccc2)CC1 (centres undefined)	MARV entry inh inconclusive, Lassa entry inh inconclusive (no result: CHX counter, Shiga toxin inh)
Cc1cc2c(c(-c3ccc(Cl)cc3)c1)OC(CNC(=O)Cc1c(C)noc1C)C2 (centres undefined)	none (no result: MARV entry inh, CHX counter, Lassa entry inh, Shiga toxin inh)
O=C(Nc1ccccc1)C1=C[C@H](c2ccc3c(c2)OCO3)C[C@H](OCc2ccc(CO)cc2)O1	CHX counter 73, Shiga toxin inh 104 (no result: MARV entry inh, Lassa entry inh)
O=C(N/N=C/c1cccnc1)C(O)c1ccccc1 (centres undefined)	none (no result: VACV mCherry inh, Vaccinia Venus)
CC(C)(C)C(=O)CSc1nc2ccsc2c(=O)n1Cc1ccccc1F	Lassa entry inh inconclusive (no result: MARV entry inh, CHX counter, Shiga toxin inh)
CC(=O)NC(C)C(=O)OCc1ccc(Cl)cc1Cl (centres undefined)	none (no result: VACV mCherry inh)
COc1ccc(C(=O)Nc2cccc(NC(C)=O)c2)cc1	none (no result: MARV entry inh, CHX counter, Lassa entry inh, Shiga toxin inh)
COc1ccc(-c2cnc3ccccc3n2)cc1NC(=O)CNC(=O)c1ccccc1	CHX counter 36, Lassa entry inh inconclusive, Vaccinia Venus inconclusive
COc1ccc(C=C(c2nc3ccccc3s2)c2nc3ccccc3s2)cc1O	MARV entry inh inconclusive, CHX counter 89, Lassa entry inh inconclusive, Shiga toxin inh active
CCC1=NN(C(=O)c2ccccc2[N+](=O)[O-])C(O)(c2ccccc2)C1 (centres undefined)	none (no result: MARV entry inh, CHX counter, Lassa entry inh, Shiga toxin inh)
CCn1ncc(Cl)c1C(=O)NC(=S)Nc1ccccc1Br	CHX counter 32.8
CC(=O)c1cnn(-c2c(Cl)cc(Cl)cc2Cl)c1C	none (no result: VACV mCherry inh, MARV entry inh, Lassa entry inh, Vaccinia Venus)
Fc1ccccc1-c1nc(-c2ccncc2)no1	CHX counter 23.8, Shiga toxin inh 40.7 (no result: VACV mCherry inh, MARV entry inh, Lassa entry inh, Vaccinia Venus)
CCc1ccc(NC(=O)NCc2ccccn2)cc1	CHX counter 43, Shiga toxin inh 46 (no result: VACV mCherry inh, MARV entry inh, Lassa entry inh, Vaccinia Venus)
Cc1ccc(-n2c(=O)c3c(c4cc(C)ccc4n3C)n(CC(=O)Nc3cc(C)cc(C)c3)c2=O)cc1	none (no result: MARV entry inh, CHX counter, Shiga toxin inh)
CCc1cccc2c(C(=O)COC(=O)c3ccccc3)c[nH]c12	CHX counter 21, Shiga toxin inh 76
CCOC(=O)COc1nc2c(c(-c3ccco3)c1C#N)CCc1ccccc1-2	Shiga toxin inh 42
Fc1ccccc1-c1nc(-c2ccccc2)no1	MARV entry inh inconclusive, CHX counter 40.3, Lassa entry inh inconclusive, Shiga toxin inh 67.9
OCCN(C=NC1=NN(c2cccc(C(F)(F)F)c2)CC1)CCO	none (no result: VACV mCherry inh, Vaccinia Venus)
COc1cccc(CNn2c(-c3cccc(C)c3)nc3ccccc3c2=O)c1	MARV entry inh inconclusive, CHX counter 19.0, Lassa entry inh 18.3µM
CCCn1nnc(NC(=O)c2ccc(-c3ccccc3)cc2)n1	CHX counter 21, Shiga toxin inh 100
CN(C)CCN(C(=O)c1ccc(S(=O)(=O)N2CCCC2)cc1)c1nc2ccc(Br)cc2s1	CHX counter 29.9, Shiga toxin inh 56.5
Cc1cccc(N2C(=O)N(CC(=O)C(C)(C)C)c3ccccc3S2(=O)=O)c1C	none (no result: MARV entry inh, CHX counter, Shiga toxin inh)
COc1cc(C(=O)N2CCNC(=O)C2CC(=O)Nc2ccc(C)c(C)c2)cc(OC)c1OC (centres undefined)	none (no result: CHX counter, Shiga toxin inh)
CCSc1nc(N)c2c3c(sc2n1)CCC3	CHX counter 21, Shiga toxin inh 61 (no result: VACV mCherry inh)
Cc1ccc(NC(=O)c2ncn[nH]2)cc1	CHX counter 19
Cc1c(OCC(=O)NCC(O)c2ccccc2)ccc2c3c(c(=O)oc12)CCCC3 (centres undefined)	none (no result: VACV mCherry inh, MARV entry inh, Lassa entry inh, Vaccinia Venus)
CC1CCN(c2nc3ccc(C(=O)NCc4ccc(Cl)cc4)cc3s2)CC1	none (no result: CHX counter, Shiga toxin inh)
CCC1SC(CC)C(=O)N(CC(=O)NCc2ccc(F)cc2)C1=O (centres undefined)	none
O=C(c1cc(COc2ccc3ncccc3c2)on1)N1CCCCCC1	MARV entry inh inconclusive, Shiga toxin inh 48.6
CCN(CC)CCN(C(=O)c1cc2c(ccc3ccccc32)oc1=O)c1nc2cc3c(cc2s1)OCCO3	VACV mCherry inh 10µM, MARV entry inh inconclusive, CHX counter 21.3, Vaccinia Venus inconclusive
O=C(c1cc(-c2ccc(Br)cc2)on1)N1CCCCCC1	MARV entry inh inconclusive, CHX counter 35, Lassa entry inh inconclusive, Shiga toxin inh 80
CCOc1cc(/C=N/Nc2nc3ccccc3[nH]2)cc(Br)c1OCC(=O)N(C)C	VACV mCherry inh inconclusive, MARV entry inh inconclusive, Lassa entry inh inconclusive, Vaccinia Venus inconclusive
CC(C)NC(=O)c1cnc2sc(N3CCCCCC3)nn2c1=O	none (no result: MARV entry inh, CHX counter, Shiga toxin inh)
Cc1ccc(-c2noc(CNC(=O)c3ccccc3)n2)cc1	none (no result: CHX counter, Shiga toxin inh)
Cn1c(=O)c(C(=O)CN2CCCc3ccccc32)c(N)n(Cc2ccccc2)c1=O	CHX counter 49.2
COc1cc(OC)cc(C(=O)NC(C)c2cnn(-c3ccccc3C)c2C)c1 (centres undefined)	none (no result: VACV mCherry inh, MARV entry inh, Lassa entry inh, Vaccinia Venus)
NS(=O)(=O)c1ccc(N/C=C\C(=O)c2ccncc2)cc1	MARV entry inh inconclusive
C=CCn1cccc(C(=O)Nc2cc(OC)cc(OC)c2)c1=O	MARV entry inh inconclusive, CHX counter 25.6, Lassa entry inh inconclusive
Cc1cccc(CN2C[C@H](Sc3ccccn3)C[C@H]2C(=O)Nc2ccc3sc(C)nc3c2)c1	none (no result: MARV entry inh, CHX counter, Lassa entry inh, Shiga toxin inh)
COc1ccc(N(C(=O)Cn2nnc3ccccc32)C(C(=O)NCc2ccco2)c2ccc(C)o2)cc1 (centres undefined)	CHX counter 30, Lassa entry inh inconclusive (no result: VACV mCherry inh)
C=C(C)C1CC=C(C)C(=NNC(=O)c2ccncc2)C1 (centres undefined)	none (no result: CHX counter, Shiga toxin inh)
COC(=O)c1ccccc1NC(=O)/C=C/c1ccco1	CHX counter 38, Lassa entry inh inconclusive, Shiga toxin inh 53
Oc1ccc(/C=N/Nc2ccc3ccccc3c2)c(O)c1	CHX counter 31, Lassa entry inh inconclusive, Shiga toxin inh 44
O=c1c(-c2ccc(O)cc2)coc2cc(O)ccc12	VACV mCherry inh inconclusive, MARV entry inh inconclusive, Lassa entry inh inconclusive, Vaccinia Venus 0.631µM! (no result: CHX counter, Shiga toxin inh)
COc1ccc(/C=N/n2c(-c3cc(C)[nH]n3)n[nH]c2=S)cc1	Lassa entry inh inconclusive
CSc1ccccc1C(=O)C1CCCN(C(=O)c2csnn2)C1 (centres undefined)	MARV entry inh inconclusive, CHX counter 31, Shiga toxin inh 90
